Experiment: binders from COS7 lysate, DM2A8 probe, primary screen, torsin A project, cell lysate, small-molecule microarray, fluorescence 635/667 (AID 1065)
Conditions: higher = more signal, COS7 lysate expressing mutant human TOR1A

Structure (SMILES) | composite z-score
CCOC(=O)C[C@H]1[C@H](OC(=O)Cc2ccc3c(c2)OCO3)[C@@H](NC(=O)c2ccc3ccccc3c2)c2cc(OCCCO)ccc2N1C(=O)Cc1ccc(OC)cc1 | 0.237
O=C(NCc1ccccc1)c1ccc(Br)cc1[N+](=O)[O-] | 0.13
CC(C)(C)OC(=O)CC[C@]1(C(=O)N2CCCCC2)N=C(c2ccc(OCCCO)cc2)O[C@H]1c1ccccc1 | 1.67
C=CCNC(=O)[C@@H]1[C@H]2C(=O)O[C@H](c3ccccc3)[C@H](c3ccccc3)N2[C@H](c2ccc(OCCO)cc2)[C@@]12C(=O)N(C(=O)OCCOC)c1ccc(C#CC3(O)CCCCCC3)cc12 | 1.16
CCCC=C(CCC)[C@@H](NS(=O)(=O)c1ccc(C(F)(F)F)cc1)c1ccc(-c2ccccc2)cc1 | 0.0864
NC(=O)NCC#Cc1ccc2c(c1)[C@]1(C(=O)N2)[C@H](C(=O)N2CCCCCCC2)[C@H]2C(=O)O[C@H](c3ccccc3)[C@H](c3ccccc3)N2[C@@H]1c1ccccc1OCCO | 2.03
C=C[C@H](OC)[C@@H](OC(=O)Nc1ccc(SC)cc1)c1ccc(O)c(F)c1 | -0.22
CO[C@H]1COC(=O)CC=C[C@H](C)COC(=O)[C@@H](OCc2ccccc2)C=C[C@@H]1C | 2.14
CC(C)C[C@@H]1NC(=O)[C@H]2C[C@@H](C(=O)NCCCCCC[N+](C)(C)C)[C@@H](c3ccc(O)cc3)N2C1=O | 0.64
CO[C@H]1COC(=O)[C@@H](C)NC(=O)CC=C[C@@H](C)[C@H](OC)COC(=O)CC=C[C@@H]1C | 1.95
C=CC[C@@]12N=C(c3ccc(OCCCO)cc3)O[C@@H]1c1ccccc1CN(Cc1ccccc1)C2=O | 0.845
COc1ccc([Si](C)(C)[C@@H]2[C@@H](CC(=O)N(CCO)Cc3ccccc3)O[C@]3(C(=O)N(Cc4cccc(N5CCC5=O)c4)c4ccccc43)[C@H]2C)cc1 | 0.861
CN(C)CCCC[C@@H]1NC(=O)[C@@H]2C[C@H](C(=O)O)[C@H](c3ccc(O)cc3)N2C1=O | 0.738
CCOC(=O)C1=CCC(c2cccc3ccccc23)N(S(=O)(=O)c2ccc(C)cc2)C1 (stereo unspecified) | -0.0897
CO[C@@H]1COC(=O)CC=C[C@@H](C)[C@H](OC)COC(=O)CC=C[C@H]1C | 1.22
C=C(COC)/C(=C/C[C@H](OC(C)=O)c1ccc(OCCO)cc1)c1cnc2ccccc2c1 | 0.0548
CO[C@H]1O[C@H](CO)[C@@H](OC(=O)Nc2ccc(Oc3ccccc3)cc2)[C@H](OC(=O)Nc2ccccc2-c2ccccc2)[C@H]1OC(=O)Nc1ccccc1-c1ccccc1 | 0.44
CCC1=C2CN(Cc3ccccc3Br)[C@@H]([C@@H](O)Cc3ccccc3)C2C=CCC1 (stereo partly specified) | -0.12

Structure (SMILES) | composite z-score
[N-]=[N+]=NCc1ccccc1C[C@@]1(C(=O)N2CCOCC2)N=C(c2ccc(OCCCO)cc2)O[C@@H]1c1ccccc1N=[N+]=[N-] | 0.968
C=CC(=O)O[C@@H](Cc1ccccc1)[C@H]1C2C=CCCC=C2CN1Cc1cccc(Cl)c1 (stereo partly specified) | -0.32
NC(=O)[C@H]1[C@@H]2C(=O)O[C@@H](c3ccccc3)[C@@H](c3ccccc3)N2[C@@H](c2ccc(O)cc2)[C@]12C(=O)Nc1ccc(C#CCCO)cc12 | -0.831
NC(=O)NCC#Cc1ccc2c(c1)[C@]1(C(=O)N2)[C@H](C(N)=O)[C@H]2C(=O)O[C@H](c3ccccc3)[C@H](c3ccccc3)N2[C@@H]1c1ccccc1OCCO | 0.494
C=CC[C@]1(C(N)=O)N=C(c2ccc(OCCCO)cc2)O[C@H]1c1ccccc1CN=[N+]=[N-] | 1.36
C[N+](C)(C)CCCCNC(=O)[C@@H]1C[C@@H]2C(=O)N3CCC[C@H]3C(=O)N2[C@@H]1c1cccc(OCCO)c1 | 1.3
O=C1O[C@H](c2ccccc2)[C@H](c2ccccc2)N2[C@H]1[C@@H](C(=O)Nc1nc3ccccc3s1)[C@]1(C(=O)Nc3ccc(C#CC4(O)CCCCCC4)cc31)[C@H]2c1ccc(O)cc1 | -0.0427
COc1ccc(C(O)C2C=CC3C(=O)N(C)C(=O)C3N2N2CCCCC2)cc1OCc1ccccc1 (stereo unspecified) | -0.599
CC1=C([C@H](O)CCc2ccccc2)[C@H](CO)[C@@H]2C(=O)N(Cc3ccccc3)C(=O)[C@@H]2C1 | 0.0897
C=C[C@H](OC)[C@@H](OC(=O)Nc1ccc(SC)cc1)c1ccc(OC)c(O)c1 | -0.368
CC(C)(C)OC(=O)CC[C@@]1(C(=O)NCc2ccccc2)N=C(c2ccc(OCCCO)cc2)O[C@@H]1c1ccccc1 | 1.96
O=C1c2ccccc2[C@](Cc2ccccc2I)(C(=O)NCC(F)(F)F)[C@H](c2ccc(CO)cc2)N1Cc1ccccc1C(F)(F)F | 0.57
C=CCC(OC(C)=O)[C@@H]1[C@@H](N(Cc2cccc3ccccc23)C(=O)Cc2ccc(F)cc2)c2cc(OCCCO)ccc2N1C(=O)Cc1ccc2ccccc2c1 (stereo partly specified) | 0.154
C=CCN1C(=O)[C@@]2(Cc3ccccc3)N=C(c3ccc(OCCCO)cc3)O[C@H]2c2ccccc21 | 0.22
Cc1ccc(N2C(=O)c3ccccc3[C@@H](C(=O)NCc3ccccc3)[C@@H]2c2ccc(CO)cc2)nc1 | 0.205
CO[C@H]1COC(=O)[C@H](C)COC(=O)[C@H](Cc2ccccc2)NC(=O)CC=C[C@H]1C | 0.355
CN(C)CCCC[C@@H]1NC(=O)[C@@H]2C[C@H](C(=O)NCCCCCNC(=O)CS)[C@H](c3ccc(O)cc3)N2C1=O | 0.522
O=C1O[C@H](c2ccccc2)[C@H](c2ccccc2)N2[C@H]1[C@@H](C(=O)NC[C@H](O)c1ccccc1)[C@]1(C(=O)Nc3ccc(C#CC4=CCCCC4)cc31)[C@H]2c1ccc(OCCO)cc1 | 0.21
